PubChem BioAssay AID651623 (National Center for Advancing Translational Sciences (NCATS), 2012)
Unmarked numbers belong to inactive results.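 How the source made its calls: active means inhibition of at least 60% at 114 µM; inconclusive means inhibition from 30% up to below 60% at 114 µM; inactive means inhibition below 30% at 114 µM.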

Each compound was assayed against Ubiquitin carboxyl-terminal hydrolase 8 (Homo sapiens) (UniProt P40818) (assay: Inhibitors of USP1/UAF1: SAR in USP8 diubiquitin SDS-PAGE gel assay). Details: USP8 K63 diubiquitin cleavage; series mostly up to 114 µM; inhibition: at the top concentration.
Chain of Ubiquitin carboxyl-terminal hydrolase 8 (Homo sapiens) (P40818 whole entry, looked up): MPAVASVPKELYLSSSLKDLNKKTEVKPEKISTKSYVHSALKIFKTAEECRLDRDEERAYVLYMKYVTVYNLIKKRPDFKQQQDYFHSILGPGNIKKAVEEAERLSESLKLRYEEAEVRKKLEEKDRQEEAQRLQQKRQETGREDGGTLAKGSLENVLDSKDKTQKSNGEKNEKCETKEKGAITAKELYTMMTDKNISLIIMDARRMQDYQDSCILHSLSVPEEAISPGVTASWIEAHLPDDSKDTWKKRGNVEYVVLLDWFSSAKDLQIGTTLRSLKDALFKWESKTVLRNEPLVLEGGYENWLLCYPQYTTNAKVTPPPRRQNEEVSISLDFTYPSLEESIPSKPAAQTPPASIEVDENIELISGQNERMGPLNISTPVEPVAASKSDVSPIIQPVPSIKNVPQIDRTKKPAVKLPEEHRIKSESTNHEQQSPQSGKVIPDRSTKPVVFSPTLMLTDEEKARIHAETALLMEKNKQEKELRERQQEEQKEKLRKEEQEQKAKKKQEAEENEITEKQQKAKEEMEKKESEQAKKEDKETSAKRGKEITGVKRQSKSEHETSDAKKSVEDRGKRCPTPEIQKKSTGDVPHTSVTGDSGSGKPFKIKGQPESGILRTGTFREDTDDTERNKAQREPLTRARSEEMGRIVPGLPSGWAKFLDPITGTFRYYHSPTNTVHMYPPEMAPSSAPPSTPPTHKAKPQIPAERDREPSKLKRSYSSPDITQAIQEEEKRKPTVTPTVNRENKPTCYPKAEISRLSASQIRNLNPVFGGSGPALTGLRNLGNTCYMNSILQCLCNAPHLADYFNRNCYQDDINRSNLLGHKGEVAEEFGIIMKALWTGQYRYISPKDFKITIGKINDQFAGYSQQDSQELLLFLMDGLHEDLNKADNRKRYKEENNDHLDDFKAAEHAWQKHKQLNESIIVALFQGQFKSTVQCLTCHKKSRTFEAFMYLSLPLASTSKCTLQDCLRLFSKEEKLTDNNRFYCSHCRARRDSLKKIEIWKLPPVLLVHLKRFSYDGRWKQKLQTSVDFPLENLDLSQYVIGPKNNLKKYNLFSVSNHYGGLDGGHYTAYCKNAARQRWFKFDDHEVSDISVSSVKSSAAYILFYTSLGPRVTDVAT
From the text: Deubiquitinating enzymes (DUBs) are a class of enzymes that can cleave isopeptide bond formed between the C-terminal carboxylate of ubiquitin and a lysine side-chain amino group on the target protein. Among them, ubiquitin specific proteases (USPs) constitute the largest DUB family. Human USPs are emerging as promising targets for pharmacological intervention because of their connection to a number of human diseases, including prostate, colon and breast cancer (1, 2), pediatric acute lymphoblastic leukemia (3), and familial cylindromatosis (4). The advantage of inhibiting USPs lies in the potential specificity of therapeutic intervention that can lead to better efficacy and reduce nonspecific side effects. In a collaboration between the University of Delaware and the NIH Chemical Genomics Center, a high-throughput screen assay was developed to screen for USP1/UAF1 inhibitors (5). […]
The inhibition assay contains 80 nM USP8, 2 microM K63 linked diubiquitin, and inhibitors at varied concentrations (0.08 microM - 114 microM). […] The intensity of the individual diubiquitin and monoubiquitin band was quantified using Quantity One 4.3.1 (Biorad, Hercules, CA). The percentage of the conversion was determined and used to calculate the reaction rate. […]

SMILES	inhibition [%]
Cc1cnc(-c2ccccc2C(C)C)nc1NCc1ccc(-n2ccnn2)cc1	3
